Data taken from the supplement of paper PMC10849652.
Of roughly 7,900 targets only a part is listed; those with a hit were picked by preference. About 0.6% of all pairs of compound and target were hits. Unmarked numbers belong to inactive results.

Assays:
Test in all cases: log2 fold change, soluble protein after heating vs DMSO (PISA); higher = thermal stabilisation; K562 cells, 10 uM, 30 min; active = over 0.2 and 3.5 SD of the protein, either way, in both replicates (recomputed)
saracatinib = compound: CN1CCN(CCOc2cc(OC3CCOCC3)c3c(Nc4c(Cl)ccc5c4OCO5)ncnc3c2)CC1 [saracatinib]
Outline: (§1)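 Quantification of soluble protein used TMTpro 16plex LC-MS/MS, with channel sums equalised. Samples were the supernatant after 21,000xg for 90 min of pooled aliquots from K562 cells (2×10^6 cells/mL) treated with 10 μM compound for 30 min, heated for 3 min over 48°C-58°C, and extracted in PBS with 0.5% NP-40 at 4°C. Values, from duplicates, describe thermal stability against control samples on a log2 fold-change scale.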

sotrastaurin = compound: CN1CCN(c2nc(C3=C(c4c[nH]c5ccccc45)C(=O)NC3=O)c3ccccc3n2)CC1 [sotrastaurin]
Outline: as §1

alvocidib = compound: CN1CC[C@H](c2c(O)cc(O)c3c(=O)cc(-c4ccccc4Cl)oc23)[C@H](O)C1 [alvocidib]
Outline: as §1

Tubastatin A = compound: CN1CCc2c(c3ccccc3n2Cc2ccc(C(=O)NO)cc2)C1 [Tubastatin A]
Outline: as §1

[1] = compound: CNC(=O)C1=CC=CC=C1NC2=NC(=NC=C2Cl)NC3=C(C=C(C=C3)N4CCOCC4)OC
Outline: as §1

defactinib = compound: CNC(=O)c1ccc(Nc2ncc(C(F)(F)F)c(NCc3nccnc3N(C)S(C)(=O)=O)n2)cc1 [defactinib]
Outline: as §1

rucaparib = compound: CNCc1ccc(-c2[nH]c3cc(F)cc4c3c2CCNC4=O)cc1 [rucaparib]
Outline: as §1

[2] = compound: CNc1nc(-c2ccc3c(N)n[nH]c3c2)cc(N2C[C@@H](C(=O)NC3CCCCC3)CC[C@H]2C)n1
Outline: as §1

encorafenib = compound: COC(=O)N[C@@H](C)CNc1nccc(-c2cn(C(C)C)nc2-c2cc(Cl)cc(NS(C)(=O)=O)c2F)n1 [encorafenib]
Outline: as §1

[3] = compound: COC(=O)[C@H](CCSC)NC(=O)C1=C(C=C(C=C1)NC[C@H](CS)N)C2=CC=CC=C2
Outline: as §1

Chain of UniProt Q9UHX1 (Q9UHX1 whole entry, looked up): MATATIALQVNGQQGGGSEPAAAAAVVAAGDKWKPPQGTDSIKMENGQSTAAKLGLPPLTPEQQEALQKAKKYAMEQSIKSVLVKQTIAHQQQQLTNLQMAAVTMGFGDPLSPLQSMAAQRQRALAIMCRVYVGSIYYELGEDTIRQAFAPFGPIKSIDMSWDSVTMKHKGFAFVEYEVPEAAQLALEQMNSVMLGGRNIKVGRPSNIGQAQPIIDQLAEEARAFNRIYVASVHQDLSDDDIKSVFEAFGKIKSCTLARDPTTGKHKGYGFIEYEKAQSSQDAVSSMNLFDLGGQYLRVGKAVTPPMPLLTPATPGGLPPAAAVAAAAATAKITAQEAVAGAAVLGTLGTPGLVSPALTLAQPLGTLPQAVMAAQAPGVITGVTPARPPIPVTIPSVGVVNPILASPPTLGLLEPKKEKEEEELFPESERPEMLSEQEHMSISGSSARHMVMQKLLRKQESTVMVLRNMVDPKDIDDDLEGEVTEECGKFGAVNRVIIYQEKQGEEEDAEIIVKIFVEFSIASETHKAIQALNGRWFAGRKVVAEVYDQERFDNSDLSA
Chain of UniProt P05771 (P05771 whole entry, looked up): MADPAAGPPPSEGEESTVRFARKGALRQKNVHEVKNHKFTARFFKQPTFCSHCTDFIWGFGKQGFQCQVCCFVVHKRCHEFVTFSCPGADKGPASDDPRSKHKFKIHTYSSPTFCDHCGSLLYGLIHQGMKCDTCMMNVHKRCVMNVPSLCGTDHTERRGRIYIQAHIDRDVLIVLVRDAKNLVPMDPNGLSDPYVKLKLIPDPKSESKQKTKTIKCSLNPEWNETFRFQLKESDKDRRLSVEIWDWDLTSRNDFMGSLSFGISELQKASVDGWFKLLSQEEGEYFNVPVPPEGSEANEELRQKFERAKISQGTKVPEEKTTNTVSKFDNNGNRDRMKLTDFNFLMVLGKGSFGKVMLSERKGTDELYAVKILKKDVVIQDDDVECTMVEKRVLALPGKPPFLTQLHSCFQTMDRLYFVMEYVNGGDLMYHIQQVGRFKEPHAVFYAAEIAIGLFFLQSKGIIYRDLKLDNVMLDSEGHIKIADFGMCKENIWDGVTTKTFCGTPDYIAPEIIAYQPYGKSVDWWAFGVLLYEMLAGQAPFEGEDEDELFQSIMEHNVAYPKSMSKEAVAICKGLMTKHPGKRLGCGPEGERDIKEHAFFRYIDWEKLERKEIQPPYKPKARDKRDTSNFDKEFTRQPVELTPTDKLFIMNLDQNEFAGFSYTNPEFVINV
Chain of UniProt Q8N165 (Q8N165 whole entry, looked up): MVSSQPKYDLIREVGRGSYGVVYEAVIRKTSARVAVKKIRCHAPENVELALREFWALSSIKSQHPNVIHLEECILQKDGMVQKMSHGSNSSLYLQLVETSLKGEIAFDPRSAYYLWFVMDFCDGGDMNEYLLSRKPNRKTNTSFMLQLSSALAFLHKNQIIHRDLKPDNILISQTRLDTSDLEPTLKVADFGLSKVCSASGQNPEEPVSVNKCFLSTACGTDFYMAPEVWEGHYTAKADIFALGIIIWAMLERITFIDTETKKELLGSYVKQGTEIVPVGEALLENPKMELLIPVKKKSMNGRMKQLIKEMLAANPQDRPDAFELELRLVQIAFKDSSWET
Chain of UniProt P11216 (P11216 whole entry, looked up): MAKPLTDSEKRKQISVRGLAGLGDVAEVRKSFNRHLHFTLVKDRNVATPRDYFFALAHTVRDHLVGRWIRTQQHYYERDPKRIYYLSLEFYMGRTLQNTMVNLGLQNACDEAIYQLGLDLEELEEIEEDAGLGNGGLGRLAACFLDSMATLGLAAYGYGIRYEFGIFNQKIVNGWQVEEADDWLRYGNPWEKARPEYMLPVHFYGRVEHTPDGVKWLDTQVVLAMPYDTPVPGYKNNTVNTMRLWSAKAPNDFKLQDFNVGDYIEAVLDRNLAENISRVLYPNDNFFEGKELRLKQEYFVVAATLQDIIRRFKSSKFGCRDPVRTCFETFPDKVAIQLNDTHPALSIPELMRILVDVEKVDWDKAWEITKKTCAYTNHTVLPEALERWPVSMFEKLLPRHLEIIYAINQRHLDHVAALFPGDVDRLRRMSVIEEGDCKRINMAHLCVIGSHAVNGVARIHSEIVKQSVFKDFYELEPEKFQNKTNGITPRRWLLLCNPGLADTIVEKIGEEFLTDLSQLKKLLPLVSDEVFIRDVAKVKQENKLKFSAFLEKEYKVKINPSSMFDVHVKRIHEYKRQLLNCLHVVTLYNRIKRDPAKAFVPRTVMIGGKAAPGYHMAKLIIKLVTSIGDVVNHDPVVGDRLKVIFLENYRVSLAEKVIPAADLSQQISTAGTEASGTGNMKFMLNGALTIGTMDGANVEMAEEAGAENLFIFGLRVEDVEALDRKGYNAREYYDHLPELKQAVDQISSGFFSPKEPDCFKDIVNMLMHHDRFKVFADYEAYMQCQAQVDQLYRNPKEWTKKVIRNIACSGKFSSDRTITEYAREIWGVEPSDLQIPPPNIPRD
Chain of UniProt O75439 (O75439 whole entry, looked up): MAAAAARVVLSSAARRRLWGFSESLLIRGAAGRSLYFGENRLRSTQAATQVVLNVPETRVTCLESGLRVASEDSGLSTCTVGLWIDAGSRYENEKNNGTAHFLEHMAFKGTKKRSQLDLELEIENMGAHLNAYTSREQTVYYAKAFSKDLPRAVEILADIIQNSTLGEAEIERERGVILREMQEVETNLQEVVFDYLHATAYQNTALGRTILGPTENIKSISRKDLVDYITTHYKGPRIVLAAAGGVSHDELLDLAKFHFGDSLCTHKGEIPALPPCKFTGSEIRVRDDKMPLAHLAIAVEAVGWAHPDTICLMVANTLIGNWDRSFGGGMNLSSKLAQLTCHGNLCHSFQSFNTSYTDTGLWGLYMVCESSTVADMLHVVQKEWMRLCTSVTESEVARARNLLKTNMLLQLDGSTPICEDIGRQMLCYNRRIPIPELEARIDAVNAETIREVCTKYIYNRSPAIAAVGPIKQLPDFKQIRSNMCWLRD
Chain of UniProt Q13523 (Q13523 whole entry, looked up): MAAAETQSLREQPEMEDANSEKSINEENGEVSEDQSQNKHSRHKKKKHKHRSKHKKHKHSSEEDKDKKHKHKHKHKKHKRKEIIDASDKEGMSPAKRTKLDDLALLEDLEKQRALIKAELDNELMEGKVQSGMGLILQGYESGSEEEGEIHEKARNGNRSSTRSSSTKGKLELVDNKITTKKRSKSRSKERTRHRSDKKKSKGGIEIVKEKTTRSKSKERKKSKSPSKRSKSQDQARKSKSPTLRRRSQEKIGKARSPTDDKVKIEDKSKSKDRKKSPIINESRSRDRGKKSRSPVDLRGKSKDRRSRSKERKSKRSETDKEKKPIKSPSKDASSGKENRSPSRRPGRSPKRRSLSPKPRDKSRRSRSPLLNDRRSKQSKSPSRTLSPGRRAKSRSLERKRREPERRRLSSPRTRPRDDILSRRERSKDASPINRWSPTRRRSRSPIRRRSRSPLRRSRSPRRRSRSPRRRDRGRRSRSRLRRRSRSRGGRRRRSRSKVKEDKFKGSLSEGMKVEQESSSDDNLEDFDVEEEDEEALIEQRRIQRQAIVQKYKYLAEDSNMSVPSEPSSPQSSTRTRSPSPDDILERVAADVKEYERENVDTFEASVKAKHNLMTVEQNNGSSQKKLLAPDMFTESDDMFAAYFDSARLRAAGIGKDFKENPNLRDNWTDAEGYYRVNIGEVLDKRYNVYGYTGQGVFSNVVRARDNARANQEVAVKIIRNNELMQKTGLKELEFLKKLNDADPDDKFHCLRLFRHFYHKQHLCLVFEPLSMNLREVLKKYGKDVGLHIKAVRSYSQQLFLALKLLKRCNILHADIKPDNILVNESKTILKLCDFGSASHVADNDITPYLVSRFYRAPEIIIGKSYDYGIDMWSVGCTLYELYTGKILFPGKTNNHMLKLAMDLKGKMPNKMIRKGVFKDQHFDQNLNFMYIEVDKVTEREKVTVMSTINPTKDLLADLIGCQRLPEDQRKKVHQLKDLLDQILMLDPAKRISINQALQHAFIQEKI
Chain of UniProt Q8NCC3 (Q8NCC3 whole entry, looked up): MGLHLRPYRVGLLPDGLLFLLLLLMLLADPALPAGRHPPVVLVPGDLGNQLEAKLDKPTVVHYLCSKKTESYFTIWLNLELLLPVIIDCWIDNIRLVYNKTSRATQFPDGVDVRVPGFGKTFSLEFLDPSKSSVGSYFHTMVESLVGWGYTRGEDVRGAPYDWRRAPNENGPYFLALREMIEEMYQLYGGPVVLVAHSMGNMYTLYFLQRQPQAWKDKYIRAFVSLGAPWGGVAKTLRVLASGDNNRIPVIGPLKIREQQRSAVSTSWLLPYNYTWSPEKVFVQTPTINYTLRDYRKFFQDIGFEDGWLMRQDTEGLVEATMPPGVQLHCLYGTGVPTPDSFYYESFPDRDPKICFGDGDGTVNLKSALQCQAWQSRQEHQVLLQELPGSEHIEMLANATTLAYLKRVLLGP
Chain of UniProt Q9H5K3 (Q9H5K3 whole entry, looked up): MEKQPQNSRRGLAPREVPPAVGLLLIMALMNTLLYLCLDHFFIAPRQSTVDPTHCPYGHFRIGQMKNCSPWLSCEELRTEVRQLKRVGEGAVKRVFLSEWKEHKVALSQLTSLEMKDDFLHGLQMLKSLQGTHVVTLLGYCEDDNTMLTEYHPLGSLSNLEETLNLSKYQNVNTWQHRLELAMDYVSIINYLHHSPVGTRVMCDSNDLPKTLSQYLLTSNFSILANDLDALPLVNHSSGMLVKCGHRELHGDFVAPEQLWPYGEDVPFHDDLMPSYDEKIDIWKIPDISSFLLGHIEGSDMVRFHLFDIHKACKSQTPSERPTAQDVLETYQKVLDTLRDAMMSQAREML
Chain of UniProt Q7RTV0 (Q7RTV0 whole entry, looked up): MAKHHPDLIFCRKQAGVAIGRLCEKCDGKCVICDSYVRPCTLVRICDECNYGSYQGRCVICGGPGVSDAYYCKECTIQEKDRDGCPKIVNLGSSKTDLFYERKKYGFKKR
Chain of UniProt Q15121 (Q15121 whole entry, looked up): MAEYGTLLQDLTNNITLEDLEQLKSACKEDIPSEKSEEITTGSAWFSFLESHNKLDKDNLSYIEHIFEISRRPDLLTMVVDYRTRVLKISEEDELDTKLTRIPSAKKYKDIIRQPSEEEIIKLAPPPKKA

Target | log2 fold change (saracatinib) | log2 fold change (sotrastaurin) | log2 fold change (alvocidib) | log2 fold change (Tubastatin A) | log2 fold change [1] | log2 fold change (defactinib) | log2 fold change (rucaparib) | log2 fold change [2] | log2 fold change (encorafenib) | log2 fold change [3]
PIR (UniProt O00625) | 0.025 | -0.01 | -0.068 | -0.284 (active) | -0.002 | -0.09 | 0.045 | 0 | -0.045 | 0.012
PSMD13 (UniProt Q9UNM6) | -0.073 | 0 | 0.061 | 0.038 | 0.027 | 0.068 | 0.024 | 0.043 | 0.063 | 0.003
PHF5A (UniProt Q7RTV0) | 0.069 | 0.047 | 0.045 | -0.027 | 0.05 | 0.141 | 0.04 | -0.086 | -0.017 | 0.023
PSMD5 (UniProt Q16401) | 0.019 | -0.014 | -0.047 | -0.037 | 0.016 | -0.049 | -0.045 | -0.028 | 0.008 | 0.031
PEA15 isoform 2 (UniProt Q15121) | 0.05 | -0.02 | -0.061 | -0.009 | -0.147 | -0.026 | -0.037 | 0.009 | 0.035 | 0.034
PMPCB (UniProt O75439) | 0.001 | 0.051 | -0.073 | -0.068 | 0.005 | -0.042 | -0.033 | -0.003 | -0.022 | -0.029
PMPCA (UniProt Q10713) | -0.026 | -0.007 | -0.101 | -0.007 | 0.007 | -0.086 | -0.022 | 0.052 | -0.027 | -0.022
PRCP (UniProt P42785) | 0.019 | 0.054 | 0.003 | -0.01 | 0.025 | -0.009 | 0.01 | -0.035 | 0.007 | 0.05
PUF60 (UniProt Q9UHX1) | 0 | -0.035 | -0.138 | 0.048 | -0.197 | -0.173 | -0.003 | -0.007 | 0.049 | -0.012
PRMT8 (UniProt Q9NR22) | 0.015 | -0.046 | -0.029 | -0.09 | -0.009 | -0.039 | -0.059 | 0.052 | 0.01 | -0.122
POGZ (UniProt Q7Z3K3) | -0.134 | -0.186 | -0.065 | -0.071 | 0.056 | -0.162 | 0.196 | 0.136 | -0.02 | -0.043
PRKAR1B (UniProt P31321) | -0.137 | -0.02 | 0.128 | 0.035 | 0.247 | 0.117 | 0.029 | 0.047 | 0.056 | -0.067
PRKCB isoform 2 (UniProt P05771) | -0.006 | -0.343 (active) | -0.014 | -0.004 | 0.012 | -0.03 | 0.001 | -0.03 | 0.031 | -0.001
PRPF38A (UniProt Q8NAV1) | 0.019 | 0.016 | -0.024 | -0.024 | 0.052 | -0.036 | 0.121 | -0.035 | -0.034 | -0.008
PRPF4B (UniProt Q13523) | -0.064 | -0.047 | -0.052 | 0.085 | -0.209 | -0.32 | 0.022 | -0.146 | 0.02 | 0.046
PTPN12 (UniProt Q05209) | 0.085 | -0.148 | 0.007 | 0.064 | 0.063 | 0.006 | 0.047 | -0.04 | 0.076 | -0.088
PDIK1L (UniProt Q8N165) | -0.062 | 0.019 | -0.087 | 0.063 | 0.192 | 0.014 | 0.111 | -0.064 | -0.022 | -0.115
PIK3CB (UniProt P42338) | -0.019 | 0.01 | -0.026 | 0.001 | -0.011 | -0.04 | 0.014 | 0.042 | -0.015 | -0.003
POMK (UniProt Q9H5K3) | -0.047 | 0.007 | -0.083 | 0.021 | 0.022 | 0.024 | 0.168 | -0.052 | 0.089 | -0.056
PLA2G15 (UniProt Q8NCC3) | -0.052 | -0.095 | 0.028 | 0.036 | 0.065 | 0.012 | -0.064 | -0.036 | 0.176 | -0.018
POLR2C (UniProt P19387) | -0.096 | -0.015 | 0.204 | -0.049 | -0.043 | 0.133 | 0.059 | 0.03 | 0.002 | -0.045
PRPSAP2 (UniProt O60256) | 0.011 | 0.084 | 0.003 | -0.018 | -0.017 | 0.01 | -0.014 | 0.03 | -0.004 | -0.012
QRSL1 (UniProt Q9H0R6) | 0.033 | 0.003 | -0.103 | 0.01 | -0.023 | -0.105 | -0.047 | 0.038 | -0.017 | -0.033
PLBD1 (UniProt Q6P4A8) | 0.024 | 0.071 | -0.017 | -0.013 | 0.054 | 0.023 | 0.034 | 0.001 | 0.001 | 0
PYGB (UniProt P11216) | 0.012 | -0.142 | 0.153 | -0.003 | -0.391 (active) | -0.091 | -0.004 | -0.042 | 0.024 | -0.009
POLR2I (UniProt P36954) | 0.134 | 0.033 | 0.371 | -0.266 | 0.009 | 0.141 | 0.162 | 0.02 | 0.015 | 0.023
PTDSS1 (UniProt P48651) | -0.011 | 0.006 | 0.129 | 0.048 | -0.065 | 0.13 | 0.292 | 0.07 | 0.224 | 0.01
PDPK1 (UniProt O15530) | -0.008 | 0.034 | -0.075 | 0.023 | -0.064 | -0.025 | -0.056 | 0.385 (active) | 0.041 | 0
PIP4P1 isoform 2 (UniProt Q86T03) | 0.014 | -0.108 | 0.066 | -0.005 | 0 | 0.039 | -0.026 | -0.059 | -0.027 | 0.015
PRKAR2A (UniProt P13861) | 0.034 | -0.121 | -0.023 | -0.029 | 0.027 | -0.02 | -0.015 | -0.04 | 0.017 | -0.015
